Experimental data taken from ChEMBL document CHEMBL4513216, “Probing the Open Global Health Chemical Diversity Library for Multistage-Active Starting Points for Next-Generation Antimalarials” (ACS Infect Dis, 2020).
Screen size: about 68,000 compounds; about 2,700 (4%) showed an effect of 50% or more. The list comes from a sample in which strong results are over-represented; it also holds similar structures and randomly drawn compounds.

The molecules below were run on Plasmodium berghei (assay: Screen against P. berghei liver stage (PbLuc), transformed with Luciferase, at 2uM). Conditions: tested at 2 uM.
Type: functional, HepG2
`CCS(=O)(=O)N1Cc2ncn(CC3CC3)c2C(COC)C1` (configuration not stated) showed an INHIBITION of 26.19%.
With `CN(Cc1ccoc1)C(=O)CN1C(=O)OC(C)(C)C1=O` the INHIBITION was 0.85%.
Molecule `OC1CCN(c2cnnc3ccccc23)CC1` has an INHIBITION of -1.81%.
In the case of `COc1ccc(-c2nnc(CNCCn3cccn3)o2)cc1`, the INHIBITION is reported as -16.99%.
`CCc1ccc(C(=O)N2CCN(CC(O)CC)CC2)o1` (configuration not stated) was tested, and the INHIBITION was 5.59%.
In the case of `CCN1CCC2(COCc3c(C)nc(N4CCOCC4)nc32)C1` (configuration not stated), the INHIBITION is reported as -9.91%.
Work on `O[C@H]1CN(CCOc2ccc(F)cc2)CC[C@@]12CCCO2` yielded an INHIBITION of 9.05%.
`Cc1ccc(NC(=O)C2CSCN2C(=O)c2cc[nH]n2)c(C)c1` (configuration not stated) showed an INHIBITION of -16.12%.
`O=C(C1CCCCO1)N1CCc2ncnc(NCCO)c2CC1` (configuration not stated) gave an INHIBITION of 57.89%.
In the case of `Cn1cccc1C(=O)N1CCN(CC2CC2)c2ncccc2C1`, the INHIBITION is reported as 8.13%.
Molecule `CCS(=O)(=O)c1ccc2oc([C@H]3CCN(Cc4cccnc4)C3)nc2c1` has an INHIBITION of 16.12%.
`Cc1cnc(NC(=O)c2ccc(C3CCCN3CC(C)C)s2)s1` (configuration not stated) showed an INHIBITION of 24.36%.
For `FC1(F)CCN(Cc2cccnc2)CC12CCN(c1ccccn1)C2` (configuration not stated), the INHIBITION was 3.35%.
For `Cc1cccc(CN2CCC3(CCCN(C(=O)N4CCCC4)C3)C2=O)n1` (configuration not stated), the INHIBITION was -9.14%.
`CCn1c(C)nnc1CN(C)C1CCN(Cc2nnc(C3CC3)o2)C1` (configuration not stated) gave an INHIBITION of 12.75%.
For `CCNC(=O)N1CCc2ccc(NC(=O)C(C)c3ccsc3)cc21` (configuration not stated), the INHIBITION was -44.17%.
`CS(=O)(=O)N1CCc2sc(C(=O)NCc3ccccc3)cc21` gave an INHIBITION of 38.62%.
Work on `COCCNc1nc2c(c(NCC3CCOC3)n1)CCNCC2` (configuration not stated) yielded an INHIBITION of 58.53%.
Work on `COc1cccc2c1N(C(=O)c1ccc(C)nc1)CCC2` yielded an INHIBITION of 0.79%.
Work on `CN(Cc1ncnn1C)c1ccnc(Cc2ccccc2)n1` yielded an INHIBITION of 26.49%.
`CC(C)Cc1cc(NC(=O)c2ccccn2)n(C)n1` showed an INHIBITION of 7.13%.
Work on `Cc1noc(C)c1-c1cc(CC2CCN(C(=O)c3cc[nH]n3)C2)ncn1` (configuration not stated) yielded an INHIBITION of -15.34%.
`CN1CCOC(CNCc2ccc(OCc3ccccn3)cc2)C1` (configuration not stated) showed an INHIBITION of -12.27%.
Work on `CCS(=O)(=O)N1CCN(c2cc(-n3cnc(C)c3C)nc(C)n2)CC1` yielded an INHIBITION of 61.28%.
`O=C1O[C@@H]2CN(C3CCOCC3)C[C@@H]2N1CCc1cccc(Cl)c1` showed an INHIBITION of 19.46%.
`CC(=O)N1CCCN(C(=O)NCCNc2cnccn2)CC1` gave an INHIBITION of 64.71%.
Work on `COc1cc(C(C)NCc2ncccc2C)ccc1SC(F)F` (configuration not stated) yielded an INHIBITION of -48.24%.
`COCC1CN(CC2CC2)Cc2ncn(CC3CC3)c21` (configuration not stated) was tested, and the INHIBITION was -21.31%.
With `O=S(=O)(c1ccc(F)cc1)n1cc(Cl)cn1` the INHIBITION was -0.9%.
`O=C(COCC(F)(F)F)NC1CCCc2cc(OC(F)F)ccc21` (configuration not stated) showed an INHIBITION of 60.52%.
`CO[C@H]1CO[C@@]2(CCCN(C(=O)N3CCCC3)C2)C1` gave an INHIBITION of 28.13%.
`O=C(c1ccc(S(=O)(=O)N2CCSCC2)cc1)N1CCC(O)C1` (configuration not stated) showed an INHIBITION of -57.76%.
With `Cc1cccc(CNC(Cc2ccsc2)c2nccs2)n1` (configuration not stated) the INHIBITION was 24.13%.
Molecule `Cc1nc(N2CCC3(CCCNC3=O)C2)nc2c1CCCC2` (configuration not stated) has an INHIBITION of 62%.
In the case of `COCc1nc(CNc2cc(C)on2)cs1`, the INHIBITION is reported as -65.51%.
`CN(C)C[C@@H]1CCC[C@@H]2CN(c3nccc(C(F)(F)F)n3)C[C@@H]21` was tested, and the INHIBITION was 16.87%.
`O=C(CCc1nc(Cl)n[nH]1)N1CCC2(CCCNC2=O)C1` (configuration not stated) was tested, and the INHIBITION was -35.22%.
Work on `CN1CCN(Cc2cn3c(n2)CN(Cc2cccnc2)CC3)CC1` yielded an INHIBITION of -59.73%.
`CN(C)c1nccc(C2CN(S(C)(=O)=O)C2)n1` showed an INHIBITION of 40.78%.
`O=C(NCc1cccnc1N1CCCC(O)C1)c1ccc2[nH]nnc2c1` (configuration not stated) showed an INHIBITION of 33.13%.
`COc1ccc(NC(=O)Cn2ccc3c(=O)n(C)ccc32)cc1OC` was tested, and the INHIBITION was 52.61%.
`Cc1nc[nH]c1CN(Cc1ccc(F)cc1)C1CC(C)(C)NC(C)(C)C1` showed an INHIBITION of -24.35%.
`Nc1cccnc1N1CCN(c2ccccc2)CC1` gave an INHIBITION of -43.35%.
`CNC(=O)NC(=O)CN1CCc2c(Br)ccc(F)c2C1` gave an INHIBITION of -20.8%.
Molecule `COc1ccc(CNC(=O)NC(C)(CO)C2CC2)c(C(F)(F)F)c1` (configuration not stated) has an INHIBITION of -16.93%.
`Cc1cc(Br)c(O)c(-c2nc(N3CCCCC3)sc2C)c1` gave an INHIBITION of 14.95%.
In the case of `c1cnn(CC2CN(Cc3csc(C4CCCCC4)n3)CCO2)c1` (configuration not stated), the INHIBITION is reported as -43.79%.
With `CCc1noc(CS(=O)(=O)C(C)c2nc(C3CC3)no2)n1` (configuration not stated) the INHIBITION was 57.16%.
`COc1cccc(-c2cc(NCCN(C)C)nc3[nH]ccc23)n1` showed an INHIBITION of 0.51%.
In the case of `CS(=O)(=O)N1C[C@@H](Oc2ccccn2)[C@H]2OCCC[C@H]21`, the INHIBITION is reported as 50.72%.
With `CCN1C(=O)CCC12CCCN(CCc1ccccc1)C2` (configuration not stated) the INHIBITION was 56.76%.
With `CCCN1CCN(c2nc(N)nc3c2nc(C)n3C)CC1` the INHIBITION was 9.85%.
With `COc1ccnc(CN2CCCC(CCc3ccccc3)C2)c1OC` (configuration not stated) the INHIBITION was 11.37%.
For `CCc1ccc(S(=O)(=O)N2Cc3c(CN(C)C)nn(C)c3C2)cc1`, the INHIBITION was 48.09%.
With `O=C(Nc1ccc(N2CCOCC2)nc1)N1CCc2sccc2C1` the INHIBITION was 57.59%.
With `CCNC(=O)CN1CCc2c(Br)ccc(F)c2C1` the INHIBITION was -25.78%.
Work on `COCCN1CCC2(CC1)CN(C(=O)c1ccccc1)CCO2` yielded an INHIBITION of 58.4%.
`Cc1ccc(CN2CCNC(C(=O)NC3CC3)C2)cc1C` (configuration not stated) gave an INHIBITION of 2.6%.
Molecule `CS(=O)(=O)c1cccc(S(=O)(=O)NC(=O)CC2CCCCC2)c1` has an INHIBITION of -20.19%.
In the case of `CN(C)C(=O)CN1C[C@H]2CC[C@@H](C1)N(Cc1ccccc1OCCO)C2`, the INHIBITION is reported as 5.28%.
`CN(Cc1nc2ccccc2o1)C1CCCN(c2cccnn2)C1` (configuration not stated) showed an INHIBITION of -16.72%.
Molecule `COCCOc1ncccc1C(=O)N1CCCC1Cn1cc(C)cn1` (configuration not stated) has an INHIBITION of -17.31%.
`CC(O)CN1CCC(CNCc2cccc(C(F)(F)F)c2)CC1` (configuration not stated) was tested, and the INHIBITION was -32.84%.
`CCCc1cc(NC2CCc3ncnn3C2)n2ncnc2n1` (configuration not stated) showed an INHIBITION of 8.91%.
Molecule `COc1nn(C)c2c1CCCN(C(=O)c1ccc(C)c(F)c1)C2` has an INHIBITION of -128.25%.
Work on `CC(=O)N(C)CC(=O)NCC1(c2cccc(C)c2)CCCC1` yielded an INHIBITION of 54.29%.
`Cc1csc(C2CCCN(C(=O)c3cnn4ccc(C)nc34)C2)n1` (configuration not stated) was tested, and the INHIBITION was 14.96%.
Molecule `Cc1cnc2c(S(=O)(=O)NCC3CC3)cccc2c1` has an INHIBITION of 51.94%.
`CCC(=O)N(CC)CCc1nccs1` gave an INHIBITION of 36.57%.
For `Cc1ccccc1-c1ncc(CNCc2csc(C(C)C)n2)s1`, the INHIBITION was -17.01%.
For `Cc1csc([C@@H]2C[C@H]3CN(c4ncc(F)cn4)C[C@H]3O2)n1`, the INHIBITION was 19.01%.
`Cc1cccc(OCCNC(=O)CN2CCc3cncnc3C2)c1` gave an INHIBITION of 51.94%.
